Most compounds without a hit are left out; they make up all but 2.5% or so of the library.
MEKK2mut PB1 HTS = signal of MEK5 binding to mutant human MEKK2 PB1 domain; actives 0.35% (n = 290,000); bead flow cytometry, Alexa488-MEK5 binding to MEKK2 mutant; percent response, % at 10 µM; in the data active means percent response above about 24%, passing the limit was not always enough
GRK2 inh = blocks RNA aptamer binding to human GRK2. P25098. bead flow cytometry, FAM-aptamer displacement from GRK2. inhibition of aptamer binding, % at 10 µM. actives 0.59% (n = 330,000);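 active means inhibition of aptamer binding above 40%, roughly 3 SD of noise, on plates passing a quality check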;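 further: median bead fluorescence of bound FAM aptamer so fluorescent compounds give negative values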
Target sequence (P25098 whole entry, looked up): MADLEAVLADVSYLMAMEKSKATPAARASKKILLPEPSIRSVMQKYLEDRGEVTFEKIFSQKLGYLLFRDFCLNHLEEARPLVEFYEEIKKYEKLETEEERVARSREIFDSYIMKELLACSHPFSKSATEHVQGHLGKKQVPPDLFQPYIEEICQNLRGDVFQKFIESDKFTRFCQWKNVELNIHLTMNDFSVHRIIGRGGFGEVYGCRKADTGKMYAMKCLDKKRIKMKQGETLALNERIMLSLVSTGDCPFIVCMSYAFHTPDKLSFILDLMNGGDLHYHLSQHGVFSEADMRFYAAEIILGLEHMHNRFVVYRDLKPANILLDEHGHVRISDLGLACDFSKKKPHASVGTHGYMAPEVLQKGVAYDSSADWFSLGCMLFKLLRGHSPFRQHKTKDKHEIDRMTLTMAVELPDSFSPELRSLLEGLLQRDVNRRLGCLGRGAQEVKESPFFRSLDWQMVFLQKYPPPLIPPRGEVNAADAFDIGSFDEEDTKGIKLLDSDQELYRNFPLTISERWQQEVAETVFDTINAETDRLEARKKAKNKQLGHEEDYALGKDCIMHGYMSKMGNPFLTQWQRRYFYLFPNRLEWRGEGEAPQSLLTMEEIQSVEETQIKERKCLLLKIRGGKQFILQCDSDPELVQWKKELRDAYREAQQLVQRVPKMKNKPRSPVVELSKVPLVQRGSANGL
MEKK2 WT-MEK5 = raises or lowers MEK5 binding to wildtype human MEKK2 PB1 domain | actives 1.1% (n = 290,000) | bead flow cytometry, Alexa488-MEK5 binding to MEKK2 WT; actives lie on both sides | binding response (% of control), % at 10 µM | AID 1531 | Q9Y2U5; in the data active means binding response below about 67% or above about 130%
MEKK3 PB1 HTS = raises or lowers MEK5 binding to the human MEKK3 PB1 domain; Q99759; bead-based flow cytometry, Alexa488-MEK5 binding to MEKK3; actives lie on both sides; 0 = blocked by unlabeled MEK5, 100 = vehicle; binding response (% of control), % at 10 µM; actives 1.4% (n = 290,000); AID 1529;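 active means binding response more than 3 SD above or below the average of its plate-row segment, actives on both sides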;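 further: Alexa488 bead fluorescence after subtracting the streptavidin-only scavenger bead signal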
MEKK2wt confirm = raises or lowers MEK5 binding to wildtype human MEKK2, retest; shares compounds with MEKK3 PB1 HTS; binding response (% of control), % at 10 µM; actives 2.4% (n = 5,900); bead flow cytometry, Alexa488-MEK5 binding to MEKK2 WT; actives lie on both sides; in the data active means binding response below about 16% or above about 210%; inactive means in between
MEKK2mut confirm = signal of MEK5 binding to mutant human MEKK2, retest; shares compounds with MEKK3 PB1 HTS; actives 2% (n = 5,900); bead flow cytometry, Alexa488-MEK5 binding to MEKK2 mutant; percent response, % at 10 µM; in the data active means percent response mostly above about 71%, no sharp cut-off; inactive means mostly below about 38%;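 further: higher means compound restores mutant binding toward wildtype level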
MEKK3-MEK5 inh = MEKK3-MEK5 PB1 inhibition, single concentration confirmation. shares compounds with MEKK3 PB1 HTS. bead flow cytometry, Alexa488-MEK5 binding to MEKK3; active compounds read low. binding response (% of control), % at 10 µM. actives 1.8% (n = 5,900). AID 1894;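 active means binding response below 72% of control, or above a set upper limit, though filed actives all read lower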;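 further: lower values mean stronger disruption of MEK5 binding to MEKK3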
Of the large screens only hits and unclear results are named; the others gave an inactive call (follow-up assays come after a bar, where shown); [ ] = another dose, or the depositor's remark.

COC(=O)Cn1cc(S(=O)(=O)NCc2ccc(C)cc2)c2cc([N+](=O)[O-])ccc21	none
O=[N+]([O-])c1ccc(C[n+]2cccc3c4ccccc4ccc32)cc1	MEKK2 WT-MEK5 8.0[inhibitor] | MEKK2wt confirm inactive | MEKK2mut confirm inactive | MEKK3-MEK5 inh inactive
C#CCOCCOCCOCCNc1nc(N2CCN(C(=O)[C@H](Cc3ccc(O)cc3)n3cc([C@@H](N)CC(C)C)nn3)CC2)nc(N2CCN(C(=O)[C@H](Cc3ccc(O)cc3)n3cc([C@@H](N)CC(C)C)nn3)CC2)n1	MEKK2mut PB1 HTS 69, MEKK2 WT-MEK5 188 (no result: GRK2 inh) | MEKK2wt confirm 227 | MEKK2mut confirm 95 | MEKK3-MEK5 inh inactive
O=C(O)CC/C(=N/Nc1ccc([N+](=O)[O-])cc1)C(=O)O	MEKK3 PB1 HTS 75[inhibitor] | MEKK2wt confirm inactive | MEKK2mut confirm inactive | MEKK3-MEK5 inh inactive
COc1ccc(N2CC(C(=O)Nc3nnc(SCc4ccccn4)s3)CC2=O)cc1 (stereo not drawn)	MEKK3 PB1 HTS 133 | MEKK2wt confirm 1.0[inhibitor] | MEKK2mut confirm inactive | MEKK3-MEK5 inh 2.0
O=C(N/N=C/c1c[nH]c2ccccc12)c1cc(-c2ccc3ccccc3c2)n[nH]1	MEKK2 WT-MEK5 138 | MEKK2wt confirm inactive | MEKK2mut confirm inactive | MEKK3-MEK5 inh inactive
Cc1nnc(SCC(=O)NCc2ccccc2Cl)n(N)c1=O	MEKK3 PB1 HTS 130 | MEKK2wt confirm inactive | MEKK2mut confirm inactive | MEKK3-MEK5 inh inactive
CCN(CC)CCN1c2ccccc2Sc2ccc3ccccc3c21	MEKK2 WT-MEK5 136.0 | MEKK2wt confirm inactive | MEKK2mut confirm inactive | MEKK3-MEK5 inh inactive
Cn1ncc(Br)c1C(=O)NC1CCCCCC1	none
Cc1cc(=O)[nH]n(CCO)c1=O	none
c1cc2nc(C34CC5CC(CC(C5)C3)C4)[nH]c2cn1	MEKK2 WT-MEK5 3.0[inhibitor], MEKK3 PB1 HTS 2.0[inhibitor] | MEKK2wt confirm inactive | MEKK2mut confirm inactive | MEKK3-MEK5 inh inactive
CCOc1ccccc1CN1CCC(n2nccc2NC(=O)CCCc2ccccc2)CC1	none
COc1cc(CC(=O)Nc2ccccc2N2CCCCC2)cc(OC)c1OC	none
COc1cc(-c2nc3n(n2)C(c2ccncc2)C(C(N)=O)=C(C)N3)cc(OC)c1OC (stereo not drawn)	MEKK3 PB1 HTS 122 | MEKK2wt confirm inactive | MEKK2mut confirm inactive | MEKK3-MEK5 inh inactive
O=C(CN1C(=O)COc2ccccc21)c1ccc(Cl)cc1	MEKK3 PB1 HTS 122 | MEKK2wt confirm inactive | MEKK2mut confirm inactive | MEKK3-MEK5 inh inactive
CC(C)n1c(SCC(=O)N2c3ccccc3Sc3ccccc32)nc2c1c(=O)n(C)c(=O)n2C	MEKK2 WT-MEK5 -3.0[inhibitor], MEKK3 PB1 HTS 1.0[inhibitor] (no result: GRK2 inh) | MEKK2wt confirm inactive | MEKK2mut confirm inactive | MEKK3-MEK5 inh inactive
CCN(CC)c1ccc(C=N/C(C#N)=C(\N)C#N)cc1	MEKK3 PB1 HTS 1.0[inhibitor] (no result: MEKK2 WT-MEK5) | MEKK2wt confirm inactive | MEKK2mut confirm inactive | MEKK3-MEK5 inh inactive
CCc1ccc(NC(=O)C(C)OC(=O)CC(NC(C)=O)c2ccccc2)cc1 (stereo not drawn)	none
COC(=O)c1ccc(C2C(Oc3ccccc3)C(=O)N2CCc2ccc(F)cc2)cc1 (stereo not drawn)	none
COc1ccccc1NC(=O)Cc1ccsc1	none
COC(=O)CSC1=C(C#N)C(c2ccc(C(C)C)cc2)CC(=O)N1 (stereo not drawn)	none
CCOC(=O)c1c(S(=O)(=O)N2CCC(C)CC2)c(C)n(C)c1C	none
CCNC(=O)N(CCOC)CC1CCCN(C2Cc3ccccc3C2)C1 (stereo not drawn)	none
CCN(CC(=O)N1CCOCC1)S(=O)(=O)c1ccccc1	none
O=C(O)c1ccc(Cn2ccc3ccccc32)o1	none
COc1ccc(-c2cc(C(=O)Nc3ccc(C(N)=O)cc3)c3ccccc3n2)cc1	none
Fc1ccc(COc2ccc(Br)cc2CNCc2ccncc2)cc1	none
CC(C)(C)c1ccc(COC(=O)Nc2ccc(F)cc2)cc1	none
OCC[C@H]1C[C@H](O)[C@@H](O)[C@]2(OCCc3ccccc32)O1	none (no result: MEKK2mut PB1 HTS, MEKK2 WT-MEK5, MEKK3 PB1 HTS)
COc1ccc(C[C@H]2CN3C(=NC[C@@H]3Cc3ccccc3)N2CCNC(=O)CCC2CCCCC2)cc1	MEKK2 WT-MEK5 179 | MEKK2wt confirm inactive | MEKK2mut confirm inactive | MEKK3-MEK5 inh inactive
Oc1ccc(/C=N/Nc2nccnc2Cl)cc1	MEKK3 PB1 HTS 126 | MEKK2wt confirm inactive | MEKK2mut confirm inactive | MEKK3-MEK5 inh inactive
COC(=O)CC1=C(C(=O)OC)C(c2cccs2)C(C#N)=C(N)O1 (stereo not drawn)	none
CSc1ccccc1NC(=O)CN(C)Cc1ccc(Br)cc1	none
O=C1Cc2ccccc2Sc2cc(OCCCN3CCCCC3)ccc21	MEKK3 PB1 HTS 75[inhibitor] | MEKK2wt confirm inactive | MEKK2mut confirm inactive | MEKK3-MEK5 inh inactive
CC1=[N+](C)c2ccc3ccccc3c2C1(C)C	MEKK2mut PB1 HTS 71 (no result: MEKK2 WT-MEK5) | MEKK2wt confirm inactive | MEKK2mut confirm inactive | MEKK3-MEK5 inh inactive
CCCCCc1cc(=O)oc2c(C(CCN3CCCC3)c3cc(OC)c(OC)c(OC)c3)c(OC)cc(OC)c12 (stereo not drawn)	MEKK2mut PB1 HTS 24, MEKK2 WT-MEK5 157 | MEKK2wt confirm inactive | MEKK2mut confirm inactive | MEKK3-MEK5 inh inactive
O=C(CNC(=O)c1ccccc1F)NCCc1ccccc1F	none (no result: MEKK2mut PB1 HTS, MEKK2 WT-MEK5, MEKK3 PB1 HTS)
COc1ccc(CN2CC(C(=O)NCCCN3CCCCCC3)CC2=O)cc1 (stereo not drawn)	MEKK2 WT-MEK5 137 | MEKK2wt confirm inactive | MEKK2mut confirm inactive | MEKK3-MEK5 inh inactive
O=C(CSc1nc2c(sc3ccccc32)c(=O)n1Cc1ccccc1)NCC1CCCO1 (stereo not drawn)	none
COc1ccc(-c2ccc3c(c2)S(=O)(=O)c2cccc(C(=O)N4CCN(C5CCCCC5)CC4)c2C3=O)cc1OC	none (no result: MEKK2mut PB1 HTS, MEKK2 WT-MEK5, MEKK3 PB1 HTS)
CCOc1ccccc1NC(=S)N1C2CCC1CC(NC(=O)NC13CC4CC(CC(C4)C1)C3)C2 (stereo not drawn)	MEKK3 PB1 HTS 72[inhibitor] | MEKK2wt confirm inactive | MEKK2mut confirm inactive | MEKK3-MEK5 inh inactive
COc1ccc2[nH]c3c(N4CCc5ccccc5C4)ncnc3c2c1	MEKK2 WT-MEK5 189 | MEKK2wt confirm inactive | MEKK2mut confirm inactive | MEKK3-MEK5 inh inactive
CC1CN(Cc2cn(C)nc2-c2ccc(Oc3ccccc3)cc2)CCN1C (stereo not drawn)	MEKK2 WT-MEK5 172 | MEKK2wt confirm inactive | MEKK2mut confirm inactive | MEKK3-MEK5 inh inactive
O=C(c1ccccc1F)N1CCN(S(=O)(=O)c2ccc3c(c2)OCCO3)CC1	none

Assay outcomes from PubChem.
